Compounds with a hit are over-represented: about 22% of the library has one in this group of screens.
Measles CPE: compounds protecting cells from measles virus cytopathic effect, primary screen, measles RdRp inhibitor project, single point, MLSMR library, absorbance. Measles virus-infected cells, CPE protection. 1.5% of 140,000 active. protection (pct of control), % at 4 µM; in the data active = protection mostly above about 24%, no sharp cut-off; inactive = mostly below about 26%
CYP2C9 act: human CYP2C9 activators, primary screen, biochemical, luminescence. 1.4% of 96,000 active. recombinant CYP2C9, luciferin-H conversion; hits give high values; factor 1 = untreated enzyme, 0 = blocked. Cytochrome P450 2C9 (Homo sapiens), P11712. activation factor at 5 µM;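 active = activation factor of 2 or more for CYP2C9 at a 5 µM dose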;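 also: 0 = sulfaphenazole-blocked wells and 1 = vehicle-only wells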
CYP2C19 inhib: blockers of cytochrome P450 2C19 activity – biochemical, luminescence, ADME assay, primary screen; 21% of 96,000 active; P33261; inhibition, % at 5 µM; CYP2C19 Supersomes, luciferin-H EGE luminescence, 30 min;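 active = CYP2C19 inhibition above a set limit at 5 µM in the primary screen, cut at about 50% in these data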;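 also: plate controls were negative control wells for no effect and 2.5 mM tranylcypromine positive control for full effect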
Target sequence (P33261 whole entry, looked up): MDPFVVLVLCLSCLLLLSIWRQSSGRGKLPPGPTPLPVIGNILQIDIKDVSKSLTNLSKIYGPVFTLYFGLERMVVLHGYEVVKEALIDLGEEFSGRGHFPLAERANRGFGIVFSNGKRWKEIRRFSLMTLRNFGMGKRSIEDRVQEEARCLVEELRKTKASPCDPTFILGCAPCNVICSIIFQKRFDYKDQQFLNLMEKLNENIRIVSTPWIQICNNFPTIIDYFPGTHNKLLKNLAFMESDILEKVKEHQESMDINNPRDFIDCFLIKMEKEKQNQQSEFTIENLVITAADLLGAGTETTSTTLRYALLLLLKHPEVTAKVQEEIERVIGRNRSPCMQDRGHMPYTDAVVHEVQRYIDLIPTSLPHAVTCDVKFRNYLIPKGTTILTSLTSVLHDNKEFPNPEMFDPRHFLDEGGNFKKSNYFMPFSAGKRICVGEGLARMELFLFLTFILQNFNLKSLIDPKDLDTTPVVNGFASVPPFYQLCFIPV
CYP2C19 act: human CYP2C19 activators, primary screen, biochemical, luminescence; Cytochrome P450 2C19 (Homo sapiens), P33261; recombinant CYP2C19, luciferin-H EGE luminescence; hits give high values; 0 = fully inhibited enzyme, 1 = untreated enzyme; activation factor at 5 µM; 96,000 tested, under 10 active; AID 1025, 2008;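 active = activation factor of at least 2 at 5 µM in the primary screen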;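 also: 0 = wells with 2.5 mM tranylcypromine and 1 = vehicle-only wells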
CYP2C9 inhib: blockers of cytochrome P450 2C9 activity – biochemical, luminescence, ADME assay, primary screen. P11712. CYP2C9 Supersomes, luciferin-H conversion. inhibition, % at 5 µM. 20% of 96,000 active. AID 777, 2007;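 active = blocking of liver enzyme CYP2C9 beyond about 50% at 5 µM, limit read from the data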
* hit, by the source's call; . = no result given.

SMILES	Measles CPE	CYP2C9 act	CYP2C19 inhib	CYP2C19 act	CYP2C9 inhib
O=C(C1CC1)N1CCC(C(O)(c2ccccc2)c2ccccc2)CC1	5	0.4	90*	0.1	61*
Nc1c(-c2ccccc2)n[nH]c1-c1ccccc1	12	0.6	75*	0.3	40
CCCc1cc(=O)[nH]c(SCc2cc(C(=O)OC)c(C)o2)n1	26	0.1	77*	0.2	87*
c1ccc(Cn2c(CNc3nc4ccccc4n3CCN3CCOCC3)nc3ccccc32)cc1	21	0.1	90*	0.1	91*
Cc1ccc(CCNC(=O)C2CCCN(C(=O)N(C)C)C2)cc1 (stereo not drawn)	16	1	14	0.9	2
COc1cc(-c2nc3ccc4ccccc4c3c3c2CCC3)cc(OC)c1OC	5	0.9	8	0.9	8
CC(=O)NCCn1c(SCC(=O)c2ccc(Cl)cc2)nc2ccccc2c1=O	7	0.8	30	0.7	16
CC(=O)OC[C@H]1O[C@@H](Sc2cccc3cccnc23)[C@H](OC(C)=O)[C@@H](OC(C)=O)[C@@H]1OC(C)=O	11	.	.	.	.
CCOc1ccc(N(CC(=O)OC)S(=O)(=O)c2ccc(OC)c(OC)c2)cc1	7	0.5	64*	0.4	55*
COc1ccc(C)cc1NC(=O)CC(O)(C(F)(F)F)C(F)(F)F	11	0.9	62*	0.4	14
CCOC(=O)c1cnc2ccc(C)cc2c1Nc1ccc(N2CCOCC2)cc1	7	0.2	78*	0.2	81*
CCCCCCC(C)n1[nH]c(=O)c2c(C)cc(=O)[nH]c21 (stereo not drawn)	9	0.8	39	0.6	19
O=C1C2C3C=CC(CC3)C2C(=O)N1c1nccs1 (stereo not drawn)	9	.	.	.	.
CCSc1ncc(/C=N/Nc2ccc(F)cc2)n1C	4	0.6	42	0.6	37
N#Cc1nc(-c2cccs2)oc1NCc1ccco1	8	0.1	76*	0.2	90*
COc1ccc(-c2cc(C(=O)Nc3ccc(Cl)cc3Cl)c3ccccc3n2)cc1OC	6	.	.	.	.
CCn1c(COc2cccc(C)c2)nnc1SCC(=O)Nc1cccc(C(=O)O)c1	2	0.2	-19	1.2	79*
Cc1ccc(-c2nc3ccccc3c(=O)n2CCCN2CCOCC2)cc1	16	1	-11	1.1	-3
CCN(CC)CCNC(=O)C1c2cc(OC)c(OC)cc2C(=O)N2CCc3ccccc3C12 (stereo not drawn)	5	0.2	2	1	76*
CCOC(=O)C1C(=O)NC(SC)=C(C#N)C1c1ccccc1F (stereo not drawn)	11	0.6	91*	0.1	42
O=C(Nc1c2c(nc3ccccc13)CCCC2)c1ccccc1F	23	.	.	.	.
Cn1c[n+](C)cc1-c1ccc(/C(N)=N/O)cc1	10	.	.	.	.
Cn1nc(-c2ccc(Cl)cc2)c2cc(C(=O)NCCCN3CCOCC3)sc21	-1	0.4	29	0.7	58*
CC1Cc2ccccc2N1C(=O)COc1nc2ccccc2nc1N1CCOCC1 (stereo not drawn)	12	0.5	20	0.8	47
CN(C)CC(C)(C)CNS(=O)(=O)c1cccc2nsnc12	1	.	.	.	.
SMILES	Measles CPE	CYP2C9 act	CYP2C19 inhib	CYP2C19 act	CYP2C9 inhib
Cc1csc(NC(=O)C2COc3ccccc3O2)n1 (stereo not drawn)	3	0.5	83*	0.2	48
Brc1ccc(Oc2ncc(CN3CCOCC3)s2)cc1	3	0.8	80*	0.2	20
CCOC(=O)N1CCN(C(=O)c2ccc3c(c2)N(CC)CCS3)CC1	2	0.2	4	1	78*
CCOc1ccc(-c2[nH]ncc2Oc2ccccc2OC)c(O)c1	12	0	99*	0	98*
COc1ccc(N2CCN(C(=O)CCCC3=NS(=O)(=O)c4ccccc4N3)CC2)cc1	5	0.9	5	0.9	8
CCCN1C(=O)/C(=C/c2ccc(N3CCCC3)c(C)c2)NC1=S	4	0.5	53*	0.5	53*
Cc1ccc(SC(C)C(=O)N2CCCC2)cc1 (stereo not drawn)	1	0.8	76*	0.2	18
CC(=O)c1cc2c(cc1NC(=O)c1cc(C)nn1-c1ccccc1)OCO2	5	.	.	.	.
Cc1csc(NC(=O)c2c(-c3c(Cl)cccc3Cl)noc2C)n1	8	0.1	83*	0.2	89*

From PubChem BioAssay
